# Measurements as given in the supplement of paper PMC7695840.
# Assays:
# [1] = system: Staphylococcus aureus MW2 delta-mecA (mecA-); assay: normalized GFP fluorescence (growth of mecA- strain) (fraction of control range); higher = more growth of mecA- strain; conditions: compound concentration: 150 uM; cefoxitin: subinhibitory; fluorescent label: GFP
# How it was run: (§1)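 Compound at 150 μM (1.5% DMSO) in 1536-well plates received 5 µL/well of pre-induced S. aureus MW2 cells mixed 1:1, gene-carrying with DsRed and gene-deleted with GFP, in LB with a daily-set subinhibitory antibiotic dose, single replicate. After 20 h unshaken at 37 °C, 90% humidity, DsRed (540/590) and GFP (485/520) were measured and scaled per plate between single-strain control medians. Plates with high untreated ratios and rows with DsRed/GFP >10 were excluded.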
# [2] = system: Staphylococcus aureus MW2 (mecA+); assay: normalized DsRed fluorescence (growth of mecA+ strain) (fraction of control range); higher = more growth of mecA+ strain; conditions: compound concentration: 150 uM; cefoxitin: subinhibitory; fluorescent label: DsRed
# How it was run: as §1
Compound,normalized GFP fluorescence [1],normalized DsRed fluorescence [2]
Oc1cccc(O)c1,0.565,0.516
OCCOCCN1CCN(C(c2ccccc2)c2ccc(Cl)cc2)CC1 (stereo not drawn),-0.0253,0.833
Cc1cnc(NC(=O)C2=C(O)c3ccccc3S(=O)(=O)N2C)s1,0.204,0.469
COc1ccccc1OCC(O)CN1CCN(CC(=O)Nc2c(C)cccc2C)CC1 (stereo not drawn),0.863,0.62
Nc1nc(O)c2ncn(CCC(CO)CO)c2n1,0.331,0.941
CCC1(C)CC(=O)NC1=O (stereo not drawn),0.678,0.691
O=C(CCCCCCC(=O)Nc1ccccc1)NO [Vorinostat (SAHA)],0.386,0.944
COc1ccc(CC(C)NCC(O)c2ccc(O)c(NC=O)c2)cc1 (stereo not drawn) [Formoterol hemifumarate],0.777,0.699
CCCCCC(=O)O[C@]1(C(C)=O)CC[C@H]2[C@@H]3CCC4=CC(=O)CC[C@]4(C)[C@H]3CC[C@@]21C,0.34,0.39
CCCN(CCC)CCc1cccc2c1CC(=O)N2,0.224,1.03
O=NN(CCCl)C(=O)NC1CCCCC1,0.569,0.767
NS(=O)(=O)c1cc2c(cc1Cl)NCNS2(=O)=O,0.562,0.865
CC(=O)N[C@H]1[C@H]([C@H](O)[C@H](O)CO)OC(C(=O)O)=C[C@@H]1NC(=N)N [Zanamivir (Relenza)],0.233,0.719
CN1CCC(=C2c3ccccc3C=Cc3ccccc32)CC1,0.0037,1.31
COc1ccc(CNc2nc(N3CCC[C@H]3CO)ncc2C(=O)NCc2ncccn2)cc1Cl [Avanafil],0.53,0.718
CC(=O)O[C@]1(C(C)=O)CC[C@H]2[C@@H]3C=C(C)C4=CC(=O)CC[C@]4(C)[C@H]3CC[C@@]21C,0.381,0.78
CCN(Cc1ccncc1)C(=O)C(CO)c1ccccc1 (stereo not drawn),0.402,0.607
CO[C@H]1C[C@@H]2CC[C@@H](C)[C@@](O)(O2)C(=O)C(=O)N2CCCC[C@H]2C(=O)O[C@H]([C@H](C)C[C@@H]2CC[C@@H](OC(=O)C(C)(CO)CO)[C@H](OC)C2)CC(=O)[C@H](C)/C=C(\C)[C@@H](O)[C@@H](OC)C(=O)[C@H](C)C[C@H](C)/C=C/C=C/C=C/1C [Temsirolimus (Torisel)],-0.00155,1.96
O=C(/C=C/c1cccc(S(=O)(=O)Nc2ccccc2)c1)NO [Belinostat (PXD101)],0.364,1.16
Cc1cc(=O)[nH]c(=S)[nH]1,0.707,0.716
COc1ccc2cc(CCC(C)=O)ccc2c1,0.292,0.79
O=C1NCC2(CCN(CCc3ccccc3)CC2)O1,0.307,0.724
Nc1cc(N2CCCCC2)nc(N)[n+]1[O-],0.524,0.731
Nc1ccc(S(=O)(=O)Nc2ccccn2)cc1,0.364,0.542
C[C@@H]1NC(=O)[C@@H](N)CNC(=O)[C@H](C2CCNC(=N)N2)NC(=O)/C(=C/NC(N)=O)NC(=O)[C@H](CNC(=O)CC(N)CCCN)NC1=O.N=C1NCCC([C@@H]2NC(=O)/C(=C/NC(N)=O)NC(=O)[C@H](CNC(=O)CC(N)CCCN)NC(=O)[C@H](CO)NC(=O)[C@@H](N)CNC2=O)N1 (stereo partly drawn),0.494,0.758
C[C@@H]1C/C=C/C=C/C=C/C=C/[C@H](O[C@@H]2O[C@H](C)[C@@H](O)[C@H](N)[C@@H]2O)C[C@@H]2O[C@](O)(C[C@@H](O)C[C@H]3O[C@@H]3/C=C/C(=O)O1)C[C@H](O)[C@H]2C(=O)O,0.448,0.753
CN/C(=N\CCSCc1nc[nH]c1C)NC#N,0.567,1.05

Compound,normalized GFP fluorescence [1],normalized DsRed fluorescence [2]
CN(C)C/C=C/C(=O)Nc1cc2c(Nc3ccc(F)c(Cl)c3)ncnc2cc1O[C@H]1CCOC1 [Afatinib (BIBW2992)],-0.00507,1.68
CC(C)NCC(O)COc1cccc2ccccc12 (stereo not drawn),0.142,1.24
COc1cc(C(=O)NCc2ccc(OCCN(C)C)cc2)cc(OC)c1OC,0.326,0.862
c1ccc2[nH]c(-c3cscn3)nc2c1,0.302,0.444
NS(=O)(=O)c1cc2c(cc1Cl)N=CNS2(=O)=O,0.373,0.683
NNCCc1ccccc1,0.153,0.707
CCN(CC)Cc1cc(Nc2ccnc3cc(Cl)ccc23)ccc1O,0.205,0.684
CC(=O)[C@@]1(O)CC[C@H]2[C@@H]3CCC4=CC(=O)CCC4=C3[C@@H](c3ccc(N(C)C)cc3)C[C@@]21C [Ulipristal],0.57,0.967
CC(C)C[C@H](NC(=O)[C@H](CCc1ccccc1)NC(=O)CN1CCOCC1)C(=O)N[C@@H](Cc1ccccc1)C(=O)N[C@@H](CC(C)C)C(=O)[C@@]1(C)CO1 [Carfilzomib (PR-171)],0.271,1.11
CCc1cc(C(N)=S)ccn1,0.386,0.65
CC[C@@]1(O)C(=O)OCc2c1cc1n(c2=O)Cc2cc3c(CN(C)C)c(O)ccc3nc2-1,0.791,0.763
Clc1ccc(CSC(Cn2ccnc2)c2ccc(Cl)cc2Cl)cc1 (stereo not drawn),-0.00367,0.00806
CC(=O)OCC(=O)[C@@]12OC3(CCCC3)O[C@@H]1C[C@H]1[C@@H]3CCC4=CC(=O)C=C[C@]4(C)[C@@]3(F)[C@@H](O)C[C@@]12C,0.197,0.883
CCOC(=O)[C@H](CCc1ccccc1)N[C@H]1CCCN2CCC[C@@H](C(=O)O)N2C1=O [Cilazapril monohydrate (Inhibace)],0.646,0.59
OCC(S)CS (stereo not drawn),0.185,0.549
C=C[C@H]1CN2CC[C@H]1C[C@@H]2[C@@H](O)c1ccnc2ccc(OC)cc12,0.452,0.631
NC(=O)C1(N2CCCCC2)CCN(CCCC(=O)c2ccc(F)cc2)CC1,0.529,0.733
CCCCCC(C)N (stereo not drawn),0.403,0.663
CN(C)CCC(c1ccc(Br)cc1)c1ccccn1 (stereo not drawn),0.11,1.02
Nc1nc2[nH]cc(CCc3ccc(C(=O)N[C@@H](CCC(=O)O)C(=O)O)cc3)c2c(=O)[nH]1,0.937,0.63
Nc1ccc(C(=O)NCC(=O)O)cc1,0.297,0.671
CCn1cc(C(=O)O)c(=O)c2cc(F)c(N3CCNCC3)nc21 [Enoxacin (Penetrex)],0.206,0.928
CCOc1cc([C@@H](CS(C)(=O)=O)N2C(=O)c3cccc(NC(C)=O)c3C2=O)ccc1OC,0.254,0.579
O=C1c2c(O)ccc(O)c2C(=O)c2c(NCCNCCO)ccc(NCCNCCO)c21,0.184,1.12
COc1ccc(-c2cc(=O)c3c(O)cc(O[C@@H]4O[C@H](CO[C@@H]5O[C@@H](C)[C@H](O)[C@@H](O)[C@H]5O)[C@@H](O)[C@H](O)[C@H]4O)cc3o2)cc1O [Diosmin],0.55,1.27
N=C(N)N,0.207,0.654
COc1cc2nc(N3CCN(C(=O)c4ccco4)CC3)nc(N)c2cc1OC,0.593,0.809

Compound,normalized GFP fluorescence [1],normalized DsRed fluorescence [2]
CN(C)CCCN1c2ccccc2CCc2ccc(Cl)cc21,-0.0283,0.939
COCCCOc1cc(C[C@@H](C[C@H](N)[C@@H](O)C[C@H](C(=O)NCC(C)(C)C(N)=O)C(C)C)C(C)C)ccc1OC,0.131,0.717
Fc1ccc([C@@H]2CCNC[C@H]2COc2ccc3c(c2)OCO3)cc1,-0.0171,1.15
CC[C@@H]([C@H](C)O)n1ncn(-c2ccc(N3CCN(c4ccc(OC[C@@H]5CO[C@@](Cn6cncn6)(c6ccc(F)cc6F)C5)cc4)CC3)cc2)c1=O [Posaconazole],0.833,0.572
CN[C@@H]1[C@@H](O)[C@@H](O[C@@H]2[C@@H](O)[C@H](O[C@H]3OC(CN)=CC[C@H]3N)[C@@H](N)C[C@H]2N)OC[C@]1(C)O,0.511,0.916
Clc1ccc(CCC(Cn2ccnc2)Sc2c(Cl)cccc2Cl)cc1 (stereo not drawn),-0.00294,0.01
NCc1ccc(S(N)(=O)=O)cc1,0.22,0.71
O=C(O)COCCN1CCN([C@H](c2ccccc2)c2ccc(Cl)cc2)CC1,0.222,0.775
CC1=NN(c2ccccc2)C(=O)C1 [Edaravone (MCI-186)],0.706,0.531
COc1c2occc2cc2ccc(=O)oc12,0.476,0.402
Cc1cn[nH]c1,0.665,0.838
NS(=O)(=O)c1cc2c(cc1C(F)(F)F)NC(Cc1ccccc1)NS2(=O)=O (stereo not drawn),0.428,0.653
COc1cc2c(cc1Cc1cccc(Cl)c1F)c(=O)c(C(=O)O)cn2[C@H](CO)C(C)C [Elvitegravir (GS-9137)],0.0202,0.102
CN1[C@@H]2CC[C@H]1C[C@@H](OC(=O)c1c[nH]c3ccccc13)C2 [Tropisetron],0.528,0.582
Cc1cccc(N(C)C(=S)Oc2ccc3ccccc3c2)c1,0.561,0.911
Cn1ncnc1[C@H]1c2n[nH]c(=O)c3cc(F)cc(c23)N[C@@H]1c1ccc(F)cc1 [Talazoparib (BMN 673)],0.42,0.777
CCc1c2c(nc3ccc(OC(=O)N4CCC(N5CCCCC5)CC4)cc13)-c1cc3c(c(=O)n1C2)COC(=O)[C@]3(O)CC,0.461,0.626
Cc1c(OCC(F)(F)F)ccnc1C[S@@+]([O-])c1nc2ccccc2[nH]1,0.348,0.452
Cc1cc(O)cc(C)c1Cl,0.0289,0.544
CC(=O)OCC(=O)[C@@]12OC(C)(C)O[C@@H]1C[C@H]1[C@@H]3C[C@H](F)C4=CC(=O)C=C[C@]4(C)[C@@]3(F)[C@@H](O)C[C@@]12C,0.439,0.736
CN1CCN2c3ccccc3Cc3ccccc3C2C1 (stereo not drawn),0.0802,1.52
O=C(c1ccccc1)c1ccc2n1CCC2C(=O)O (stereo not drawn),0.247,0.711
COc1ccc2cc([C@H](C)C(=O)O)ccc2c1 [Naproxen (Aleve)],0.0134,0.825
CCN(CC)CC(=O)Nc1c(C)cccc1C,0.574,0.76
NC(=O)c1ncn([C@@H]2O[C@H](CO)[C@@H](O)[C@H]2O)n1,0.38,0.58
